From PubChem
FBW7 act = human FBW7 E3 ligase activation, primary screen | AlphaScreen FBW7–phospho-cyclin E peptide binding, activator screen | normalized activity (activation), % at 26.1 µM | actives 0.13% (n = 650,000) | AID 1259310; in the data active = normalized activity above about 1.9%;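 also: purified mutant Fbw7 with reduced substrate affinity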
GPR151 activ = activates the human receptor GPR151; actives 1% (n = 650,000); PathHunter beta-arrestin GPR151 cells, luminescence; activation, % at 11.2 µM; Q8TDV0; in the data active = activation above about 4.9%
MITF primary = human MITF inhibition, primary screen; O75030; AlphaScreen MITF homodimerization, bead proximity signal; inhibition, % at 2.6 µM; actives 0.91% (n = 650,000); AID 1259374; in the data active = inhibition above about 50%
Target sequence (O75030 whole entry, looked up): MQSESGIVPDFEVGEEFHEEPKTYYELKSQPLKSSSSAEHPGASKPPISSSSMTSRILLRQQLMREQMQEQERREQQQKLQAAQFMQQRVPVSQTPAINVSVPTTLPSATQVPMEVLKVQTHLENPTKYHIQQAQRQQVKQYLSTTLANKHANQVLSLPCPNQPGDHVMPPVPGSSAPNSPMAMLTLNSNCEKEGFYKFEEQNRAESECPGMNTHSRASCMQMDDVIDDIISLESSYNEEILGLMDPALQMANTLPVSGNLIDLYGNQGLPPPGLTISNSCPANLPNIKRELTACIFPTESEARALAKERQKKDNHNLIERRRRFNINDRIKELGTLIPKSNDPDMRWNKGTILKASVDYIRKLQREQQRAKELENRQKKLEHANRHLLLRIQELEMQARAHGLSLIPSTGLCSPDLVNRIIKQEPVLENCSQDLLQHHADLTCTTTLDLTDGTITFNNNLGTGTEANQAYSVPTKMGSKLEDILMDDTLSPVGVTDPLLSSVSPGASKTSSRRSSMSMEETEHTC
TEAD-YAP inh = TEAD-YAP interaction inhibition; HEK-TIYL cells, TEAD-Gal4/YAP UAS-luciferase luminescence; inhibition, % at 9.12 µM; actives 1.4% (n = 640,000); AID 1259422; in the data active = inhibition above about 32%
GPR151 confirm = human GPR151 activation, confirmation screen | activation, % at 11.2 µM | GPR151 PathHunter beta-arrestin cells, luminescence, 90 min; % of EA-reagent control over plate median | shares compounds with GPR151 activ | 6,700 tested, under 10 active;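 active = mean percent activation across replicates above the confirmation screen cutoff of 4.91%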
GPR119 ag = activates human GPR119 in a GPR151 counter-screen; shares compounds with GPR151 activ; GPR119 PathHunter beta-arrestin cells, luminescence, 90 min; 0 = compound-well median, 100 = enzyme-acceptor control; activation, % at 11.2 µM; actives 0.3% (n = 6,700); AID 1508611;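 active = mean percent activation in the counterscreen above 29.09%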;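 also: counterscreen on off-target GPR119 to flag nonselective hits from the GPR151 activator screen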
A number is an active result; 0 = inactive; - = no result shown; ! = not confirmed by another sample. Sampled rows, rich in hits. Any-hit rate of the full collection: about 3.4%.

SMILES	FBW7 act	GPR151 activ	MITF primary	TEAD-YAP inh	GPR151 confirm	GPR119 ag
O=C(Nc1ccc2c(c1)OCCO2)C(Cc1ccccc1)N1Cc2ccccc2C1=O (centres undefined)	0	0	0	0	-	-
O=C(C1CC1)N1CCC(O)(c2ccccn2)CC1	0	0	0	0	-	-
Nn1c(SCC(=O)Nc2ccc(OCc3ccccc3)cc2)nnc1-c1ccco1	0	5.0	0	0	0	0
S=C(Nc1ccccc1)Nc1ccc(I)cn1	0	0	0	0	-	-
CC1CC(C)CN(c2ccc(N3C(=O)CC(C)C3=O)cc2[N+](=O)[O-])C1 (centres undefined)	0	6.5	0	0	0	0
COc1ccc(C(=O)NCCc2sc(-c3ccccc3)nc2C)cc1	0	5.2	0	0	0	0
COCCn1c(-c2ccc(F)cc2)nc2c(c(=O)c3ccccc3n2C)c1=O	0	0	0	0	-	-
c1ccc(Oc2ccc(Nc3nc(Nc4ccccn4)nc4nc[nH]c34)cc2)cc1	0	0	0	0	-	-
O=C(Cc1cccs1)N/N=C\c1ccc(Br)o1	0	0	0	0	-	-
Oc1ccc2ncccc2c1C(Nc1ccccn1)c1ccco1 (centres undefined)	0	30.7	0	0	0	0
Cc1nn(C)c(C)c1-c1nc(NCCCN2CCCC2=O)c2ncn(C3CCCCC3)c2n1	0	5.8	0	0	0	0
CC1=NN(c2ccc(Cl)cc2)C(=O)/C1=C/c1ccc2c(c1)OCO2	0	0	0	0	-	-
CCOC(=O)C1=C(C)OC(N)=C(C#N)C1c1cccs1 (centres undefined)	0	0	0	0	-	-
CN1CCN(C(=O)c2ccc(-c3nc(NCc4nc5ccccc5[nH]4)c4ncn(-c5ccccc5)c4n3)cc2)CC1	0	0	0	0	-	-
CC(C)CCN1C(=O)C(C)(C)COc2cc(NC(=O)c3ccc4c(c3)OCO4)ccc21	0	5.6	0	0	0	0
CCCC(=O)N1CCCC(c2nc(-c3cccc(OC)c3)no2)C1 (centres undefined)	0	0	0	0	-	-
O=C1Cc2cc(NC(=O)C3(c4cccs4)CCCC3)cc3c2N1CCC3	0	0	0	0	-	-
COc1ccc(CCn2c(=S)[nH]c3ccsc3c2=O)cc1OC	0	5.4	0	0	0	0
c1ccc(CN2CCC(Nc3nc4ccccc4n4nnnc34)CC2)cc1	0	0	0	0	-	-
O=C(Nc1cccc(C(=O)O)c1)/C(=C/c1ccc([N+](=O)[O-])cc1)NC(=O)c1ccccc1	0	0	0	0	-	-
Cc1ccc(C(=O)Nc2ccc([N+](=O)[O-])cc2)c(Cl)c1	0	15	0	0	0	0
CC(=O)Nc1ccc(Nc2ncnc3nc(Nc4ccc(N5CCOCC5)cc4)[nH]c23)cc1	0	0	0	0	-	-
O=C(c1cnc(N2CCN(c3ncccn3)CC2)c2ccccc12)N1CCCC1	0	0	0	0	-	-
CCc1nnc(-c2cc3ccccc3n2CC(=O)Nc2cccc(Cl)c2)o1	0	5.3	0	0	0	0
COc1ccccc1NC(=O)COc1ccc(C(=O)O)cc1	0	7.9	0	0	0	0
SMILES	FBW7 act	GPR151 activ	MITF primary	TEAD-YAP inh	GPR151 confirm	GPR119 ag
COc1c(Cl)cc(Cl)cc1C(=O)Nc1ccc(-c2nn3c(C)nnc3s2)cc1	0	5.0	0	0	0	0
COc1ccc(-c2noc(C(C)c3ccc([N+](=O)[O-])cc3)n2)cc1 (centres undefined)	0	5.1	0	0	0	0
Cc1ccc(Nc2nc(N3CCN(C)CC3)nc3[nH]ncc23)cc1	0	0	0	0	-	-
COc1cc(C=O)ccc1OCc1cccc(Cl)c1	0	0	0	0	-	-
CC1CCCCN1CCNC(=O)C1(S(=O)(=O)c2ccc(Cl)cc2)CC1 (centres undefined)	0	6.7	0	0	0	0
CCc1ccc(C2=CC(c3ccc(Cl)cc3)n3nnnc3N2)cc1 (centres undefined)	0	0	0	0	-	-
CCOc1cc(C2Nc3ccccc3NC3=C2C(=O)CC(c2ccc(OC)cc2)C3)cc(Cl)c1O (centres undefined)	0	4.9	0	0	0	0
COC(=O)C1=C(C(=O)OC)[C@@H]2N(Cc3ccccc3)c3ccccc3[C@@]23C[C@@H](CO)N(C(=O)NC2CCCCC2)C3=N1	0	0	0	-	-	-
O=C(NCc1ccccn1)c1cccc(OC2CCN(C3CCSCC3)CC2)c1	0	8.7	0	0	0	0
O=C(NC1CCCCCC1)c1cccc(I)c1	0	0	0	0	-	-
O=C(Cc1ccccc1[N+](=O)[O-])NNC(=O)Nc1ccc2c(c1)OCO2	0	5.1	0	0	0	0
COc1ccccc1OCCn1cc(/C=C(\C#N)C(=O)NC2CC2)c2ccccc21	0	5.6	0	0	0	0
O=C(CCC(=O)Nc1ccccc1Cl)NNC(=O)c1ccccc1[N+](=O)[O-]	0	7.5	0	0	0	0
NC(=O)Cn1ccn(-c2cccc(Cl)c2)c(=O)c1=O	0	8.1	0	0	0	0
N#CCCN1CCN(c2ccc(F)cc2[N+](=O)[O-])CC1	0	5.3	0	0	0	0
Cc1cc([N+](=O)[O-])ccc1NC(=O)/C(C#N)=C/c1cccc([N+](=O)[O-])c1	0	0	0	0	-	-
CC(C)(C)C(=O)OCN1c2nonc2N(COC(=O)C(C)(C)C)c2nonc21	0	7.9	0	0	0	0
O=[N+]([O-])c1cccc(Cl)c1CSc1nnnn1-c1ccccc1	0	6.2	0	0	0	0
Cn1c(N)c(S(=O)(=O)Nc2cccc(Cl)c2)c(=O)n(C)c1=O	0	7.7	0	0	0	0
CC(=O)Nc1ccc(NC(=O)c2ccc3nc(Nc4ccc(-n5ccnc5)cc4)sc3c2)cc1	0	0	0	0	-	-
O=C(COc1ccccc1)Nc1ccccn1	0	0	0	0	-	-
CCC(=O)N1c2ccccc2-c2nnc(SC)nc2OC1c1ccc(C)cc1 (centres undefined)	0	0	0	0	-	-
Oc1ccc(CCNc2ccnc(Nc3cnccn3)n2)cc1	0	0	0	0	-	-
CC(C)N(CCNC(=O)c1cccc(Nc2ccnn2C)n1)C(C)C	0	6.1	0	0	0	0
CC(=O)N1CCC(c2[nH]ncc2-c2cc(C)no2)CC1	0	0	0	0	-	-
SMILES	FBW7 act	GPR151 activ	MITF primary	TEAD-YAP inh	GPR151 confirm	GPR119 ag
NC(=O)C1CCN(CC(=O)Nc2ccc(N3CCOCC3)cc2)CC1	0	5.9	0	0	0	0
Cc1nn(C)c(-c2n[nH]c(=S)n2CC(C)C)c1Cl	0	0	0	0	-	-
COc1ccc(CCN2C(=O)CC(C(=O)Nc3ccc(Cl)cc3)SC2=Nc2ccc(F)cc2)cc1OC (centres undefined)	0	5.4	0	0	0	0
Cc1cccc(N(CCCN2C(=O)c3cccc4cccc(c34)C2=O)C(=O)c2cccs2)c1	0	5.7	0	0	0	0
Cc1cccc(-c2noc(CCC(=O)N(C)C)n2)c1	0	0	0	0	-	-
COC(=O)COc1ccc(S(=O)(=O)Nc2ccc(NC(C)=O)cc2)cc1C	0	6.2	0	0	0	0
Cc1n[nH]c(C)c1CCC(=O)N/N=C/C=C/c1ccccc1	0	6.5	0	0	0	0
